Measured values from the supplement of paper PMC13380429.

Tested on: Vero E6 infected with SARS-CoV-2
Assay: inhibition of SARS-CoV-2 cytopathic effect; higher = more antiviral protection, active = above 15
Settings: 48 h

Measured: inhibition of SARS-CoV-2 cytopathic effect

CCCCOc1c(C(=O)c2c(F)cc(C)cc2F)c[nH]c2nncc1-2
inactive: 1 nM 0.56% | 8.33 nM -0.26% | 100 nM 0.08% | 833.33 nM -0.55% | 10000 nM -3.38%

CC(C)OC(=O)OCOP(=O)(CO[C@H](C)Cn1cnc2c(N)ncnc21)OCOC(=O)OC(C)C [tenofovir-disoproxil]
inactive: 1 nM 0.65% | 8.33 nM -1.58% | 100 nM 3.17% | 833.33 nM -4% | 10000 nM -9.11%

COCCOc1ccc(N2CCN(CCn3ncc4c3nc(N)n3nc(-c5ccco5)nc43)CC2)cc1 [preladenant]
inactive: 1 nM 1.43% | 8.33 nM 0.62% | 100 nM 3.21% | 833.33 nM 0.67% | 10000 nM 2.45%

COc1ccccc1N1CCN(CCCNc2cc(=O)n(C)c(=O)n2C)CC1 [urapidil]
inactive: 1 nM 0.14% | 8.33 nM -1.36% | 100 nM -0.45% | 833.33 nM 2.04% | 10000 nM -0.1%

COc1cc(C(=O)N2CCOCC2)cc(OC)c1OC [trimetozine]
inactive: 1 nM 0.84% | 8.33 nM 0.93% | 100 nM 1.16% | 833.33 nM 4.1% | 10000 nM 2.28%

CN1CCc2cc3c(cc2[C@H]1[C@@H]1OC(=O)c2c1ccc1c2OCO1)OCO3 [bicuculline-(+)]
inactive: 1 nM 0.45% | 8.33 nM 1.6% | 100 nM 0.39% | 833.33 nM 0.32% | 10000 nM 0.5%

Cc1cc2c(C(C)C)c(O)c(O)c(C=O)c2c(O)c1-c1c(C)cc2c(C(C)C)c(O)c(O)c(C=O)c2c1O [gossypol]
inactive: 1 nM -0.82% | 8.33 nM -3.04% | 100 nM -0.64% | 833.33 nM -2.5% | 10000 nM -6.17%

CNC[C@H](O)[C@@H](O)[C@H](O)[C@H](O)CO [meglumine]
inactive: 1 nM -10% | 8.33 nM -10.3% | 100 nM -6.44% | 833.33 nM -11.4% | 10000 nM -10.1%

COc1cc2c(cc1OC)-c1cc3ccc(OC)c(OC)c3c[n+]1CC2 [palmatine-chloride]
inactive: 1 nM -2.25% | 8.33 nM 0.72% | 100 nM -0.15% | 833.33 nM -2.8% | 10000 nM 2.04%

COC(=O)Nc1ccc(-c2nc(N3CCOCC3)c3cnn(C4CCN(Cc5cccnc5)CC4)c3n2)cc1
inactive: 1 nM -4.18% | 8.33 nM -1.95% | 100 nM 3.87% | 833.33 nM -4.82% | 10000 nM -2.6%

CCOC(=O)[C@]12CC1/C(=N\O)c1ccccc1O2 (stereo not given in full)
inactive: 1 nM 1.49% | 8.33 nM -0.95% | 100 nM -1.19% | 833.33 nM -3.34% | 10000 nM -1.39%

CCCCn1ccc(N2CCC(c3ccccc3)CC2)c(Cl)c1=O
inactive: 1 nM 1.82% | 8.33 nM 3.38% | 100 nM 1.99% | 833.33 nM 1.64% | 10000 nM -5.17%

CN1CCCN(C(c2ccccc2)c2ccc(Cl)cc2)CC1 (stereo not given) [homochlorcyclizine]
inactive: 1 nM 2.1% | 8.33 nM 1.84% | 100 nM 1.43% | 833.33 nM -2.39% | 10000 nM -1.32%

COc1ccc(-c2cnc3c(-c4cccc5ncccc45)cnn3c2)cc1
inactive: 1 nM -0.88% | 8.33 nM -0.75% | 100 nM 0.925% | 833.33 nM -0.45% | 10000 nM 0.53%

CS(=O)(=O)OC[C@H](O)[C@@H](O)COS(C)(=O)=O [treosulfan]
inactive: 1 nM 0.41% | 8.33 nM 0.48% | 100 nM -0.46% | 833.33 nM 0.71% | 10000 nM 1.56%

Clc1cc(Cl)c(OCC#CI)cc1Cl [haloprogin]
inactive: 1 nM -0.57% | 8.33 nM -1.3% | 100 nM -0.9% | 833.33 nM 4.17%
active: 10000 nM 15.9%

CN1CCC(CNc2ccc3ncc(-c4cccc(OC(F)(F)F)c4)n3n2)CC1
inactive: 1 nM 2.01% | 8.33 nM 5.2% | 100 nM 2.97% | 833.33 nM -0.97%
active: 10000 nM 19.8%

CCCCCCC[N+](CC)(CC)CCCCc1ccc(Cl)cc1 [clofilium]
inactive: 1 nM 2.85% | 8.33 nM 1.44% | 100 nM 1.58% | 833.33 nM 1.2% | 10000 nM 3.38%

CCN1CCC(n2cc(CNc3cc(Cl)c4ncc(C#N)c(Nc5ccc(F)c(Cl)c5)c4c3)nn2)CC1 [cot-inhibitor-2]
inactive: 1 nM 0.26% | 8.33 nM -1.48% | 100 nM 0.28% | 833.33 nM -0.75% | 10000 nM 14%

O=C(Nc1ccc(C(O)(C(F)(F)F)C(F)(F)F)cc1)c1ccc(C(F)(F)F)cc1
inactive: 1 nM 0.8% | 8.33 nM 1.24% | 100 nM 0.25% | 833.33 nM 1.02% | 10000 nM 1.6%

O=C(Nc1cccc(Cl)c1)Nc1ncc(CCNc2ncnc3ccsc23)s1
inactive: 1 nM 0.21% | 8.33 nM 0.43% | 100 nM 3.34% | 833.33 nM -0.89% | 10000 nM -1.37%

Cc1cc(/C=C/C#N)cc(C)c1Nc1ccnc(Nc2ccc(C#N)cc2)n1 [rilpivirine]
inactive: 1 nM 0.35% | 8.33 nM -3.25% | 100 nM -2.82% | 833.33 nM -1.06% | 10000 nM -6.76%

C[C@]12CCC(=O)C[C@@H]1CC[C@@H]1[C@@H]2CC[C@]2(C)[C@@H](O)CC[C@@H]12 [Dihydrotestosterone]
inactive: 1 nM -0.75% | 8.33 nM -1.02% | 100 nM -1.92% | 833.33 nM -2.8% | 10000 nM -3.3%

NCc1ccccc1CC(=O)N[C@@H]1C(=O)N2C(C(=O)O)=C(CSc3nnnn3CC(=O)O)CS[C@H]12 [ceforanide]
inactive: 1 nM 0.96% | 8.33 nM 0.98% | 100 nM -0.17% | 833.33 nM 2.04% | 10000 nM 2.57%

N[C@@H](Cc1ccc(O)cc1)C(=O)NCC(=O)NCC(=O)O
inactive: 1 nM 1.38% | 8.33 nM 0.88% | 100 nM 1.16% | 833.33 nM 1.07% | 10000 nM 0.4%

CO/N=C(\C(=O)N[C@@H]1C(=O)N2C(C(=O)O)=C(CSC(=O)c3ccco3)CS[C@H]12)c1csc(N)n1
inactive: 1 nM -0.19% | 8.33 nM -0.66% | 100 nM -1.18% | 833.33 nM -0.09% | 10000 nM -0.18%

CN1CCC[C@@H]1CCO[C@](C)(c1ccccc1)c1ccc(Cl)cc1 [clemastine]
inactive: 1 nM 3.3% | 8.33 nM 4.37% | 100 nM 2.07% | 833.33 nM 0.78% | 10000 nM 0.68%

O=C1NC(O)CCN1[C@@H]1O[C@H](CO)[C@@H](O)[C@H]1O (stereo not given in full) [tetrahydrouridine]
inactive: 1 nM 2.54% | 8.33 nM 1.19% | 100 nM 0.47% | 833.33 nM -0.67% | 10000 nM -0.83%

O=C(O)CCC(=O)O [succinic-acid]
inactive: 1 nM -0.06% | 8.33 nM -1.83% | 100 nM -1.13% | 833.33 nM -0.66% | 10000 nM 2.3%

CC(C)[C@@]1(NC(=O)[C@@H]2C[C@@H]3c4cccc5[nH]cc(c45)C[C@H]3N(C)C2)O[C@@]2(O)[C@@H]3CCCN3C(=O)[C@H](Cc3ccccc3)N2C1=O [dihydroergocristine]
inactive: 1 nM 3.37% | 8.33 nM -0.59% | 100 nM 0.24% | 833.33 nM -1.73% | 10000 nM -1.9%

CC(C)[C@H]1[C@@H]2CC[C@@H](C2)[C@@H]1N
inactive: 1 nM 0.17% | 8.33 nM 2.01% | 100 nM 5.77% | 833.33 nM 6.62% | 10000 nM 4.27%

CC(C)(O)[C@@H]1[C@H]2OC(=O)[C@@H]1[C@]1(O)C[C@H]3O[C@]34C(=O)O[C@H]2[C@]14C [picrotin]
inactive: 1 nM -0.34% | 8.33 nM 1.31% | 100 nM 1.26% | 833.33 nM -0.13% | 10000 nM 3.22%

CC(=N)NCc1cccc(CN)c1
inactive: 1 nM 0.8% | 8.33 nM -0.79% | 100 nM -0.18% | 833.33 nM 1.65% | 10000 nM 0.53%

c1ccc2nc(C3=NCCN3)ccc2c1
inactive: 1 nM -1% | 8.33 nM 0.61% | 100 nM 2.25% | 833.33 nM 3.75% | 10000 nM 2.01%

CCc1ccc(C2=CC(C)(C)Sc3ccc(C#Cc4ccc(C(=O)O)cc4)cc32)cc1
inactive: 1 nM 0.1% | 8.33 nM 2.14% | 100 nM 1.4% | 833.33 nM 1.53% | 10000 nM 3.68%

O=C1CC[C@@H](C(=O)N2CSC[C@H]2C(=O)O)N1 [pidotimod]
inactive: 1 nM -1.03% | 8.33 nM 0.49% | 100 nM -1.22% | 833.33 nM 2.73% | 10000 nM -0.3%

CN(C)CCc1c[nH]c2ccc(C[C@H]3COC(=O)N3)cc12 [zolmitriptan]
inactive: 1 nM -2.55% | 8.33 nM 2.01% | 100 nM -1.58% | 833.33 nM -2.13% | 10000 nM -2.93%

CCCCCCCCCCC[C@@H](C[C@@H]1OC(=O)[C@H]1CCCCCC)OC(=O)[C@H](CC(C)C)NC=O [orlistat]
inactive: 1 nM 1.59% | 8.33 nM 3.04% | 100 nM 0.9% | 833.33 nM 2.31% | 10000 nM 1.43%

CNC(=O)c1cccc2cc(Oc3ccnc4cc(OCC5(N)CC5)c(OC)cc34)ccc12 [lucitanib]
inactive: 1 nM 0.14% | 8.33 nM 2.44% | 100 nM 1.47% | 833.33 nM 2.09% | 10000 nM 2.58%

c1cc2c3c(c1)c1c(n3CCNC2)CCCC1
inactive: 1 nM -1.27% | 8.33 nM -0.02% | 100 nM 0.6% | 833.33 nM 0.21% | 10000 nM -0.08%
